High-throughput results from PubChem.
Wnt bcat act – Wnt/beta-catenin pathway activators, primary screen, cell-based, plate reader, single point; activation, % at 9.35 µM; Wnt/beta-catenin reporter cell assay, activator; AID 743398, 2014; 300,000 compounds, 1.2% hits; in the data active = activation above about 30%, passing the limit was not always enough; inconclusive = no clear call, values can overlap the other calls;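 also: 0% = neutral control wells and 100% = positive control wells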
INS-1E GSIS act – GLuc luminescence reporter in INS-1E cells, primary screen for activators of glucose-dependent secretion of insulin | INS-1E GLuc reporter insulin secretion, 2-3 h | activation, % at 16.6 µM | 370,000 compounds, 0.61% hits;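 active = lowest replicate activation of at least 40%, so every replicate reaches that level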;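 also: 0% = median of neutral control wells and 100% = median of IBMX positive control wells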
miR-122 sensor – miR-122 Renilla sensor signal increase in Huh7, primary screen, miR-122 inhibitor project, cell-based, single point, plate reader; activation (reporter increase), % at 12.5 µM; Huh7 miR-122 Renilla luciferase sensor, 48 h; neutral wells = 0, positive control = 100; 340,000 compounds, 0.3% hits;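 active = mean replicate activation score at least 90 and every replicate individually at or above 90; inconclusive = only one of the two criteria met; inactive = neither criterion met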;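 also: higher luciferase means less miR-122 activity so hits act as miR-122 inhibitors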
MITF act – activators of MITF-driven TRPM1 promoter reporter, primary screen, cell-based, SK-MEL-5, luciferase, single point | SK-MEL-5 TRPM1-promoter luciferase, 24 h; % of positive control, neutral wells = 0 | activation, % at 12.5 µM | 300,000 compounds, 0.75% hits | AID 588334, 2011;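 active = mean activation of at least 80% with every replicate also reaching 80%; inconclusive = mean reaches 80% but some replicate falls short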;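 also: 0% = neutral control wells and 100% = parthenolide positive control wells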
DYRK1A inh – rat Dyrk1A kinase inhibitors, primary screen, biochemical, single point, plate reader; Dual specificity tyrosine-phosphorylation-regulated kinase 1A (Rattus norvegicus), Q63470; ADP-Glo luminescence, NFATc1 peptide; inhibition, % at 12.5 µM; 310,000 compounds, 0.43% hits; AID 504441, 2011;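 also: plate controls were vehicle with enzyme for no effect and no enzyme for full effect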
NSD2 HMT inh – NSD2 histone methyltransferase inhibitors, primary screen, biochemical, AlphaScreen, single concentration, set 2 | inhibition, % at 12.5 µM | 310,000 compounds, 0.54% hits | Histone-lysine N-methyltransferase NSD2 (Homo sapiens), O96028 | NSD2 peptide methylation, 120 min
Starred values were filed as active, the others as inactive; ? = inconclusive; nt = not tested or not shown; [ ] = another dose, or the depositor's remark. The list is not random: actives were taken first. Their share in the collection is about 2.4%. Rule as the data show it, unless noted: active = inhibition above about 50%; inactive = the rest.

SMILES | Wnt bcat act | INS-1E GSIS act | miR-122 sensor | MITF act | DYRK1A inh | NSD2 HMT inh
COc1ccc(NC(=O)N(C)C[C@@H]2Oc3ccc(NS(C)(=O)=O)cc3CC(=O)N([C@H](C)CO)C[C@@H]2C)cc1 | nt | -7 | 12[16.7 µM] | nt | nt | nt
CC(C)CSC1=NSC2=NC(=O)/C(=C\c3coc4ccccc4c3=O)C(=N)N12 | 9 | -22 | nt | 1 | 8 | 12
CC(=O)Cn1nnc2sc(-c3ccccc3)cc2c1=O | 12 | -8 | -6 | 89* | -4 | -1
COc1cc(/C=C2\SC(=Nc3ccc(Cl)c(C(=O)O)c3)NC2=O)c(Br)c(Br)c1O | 0 | -7 | 0 | -1 | 65* | 48
O=C(c1cc(COc2ccc(F)cc2F)on1)N1C[C@H]2CC[C@H]1C2 | 15 | -3 | nt | 79 | 8 | -2
Cc1ccc(S(=O)(=O)N2CCN(C(=O)CCCOc3ccc(Cl)cc3C)CC2)cc1 | -5 | -19 | nt | 6 | 7 | -3
COc1ccc(C(=O)Nc2nnc(SCC(=O)Nc3ccc(NC(C)=O)cc3)s2)c(OC)c1 | 36* | 9 | -3 | 52 | 1 | -3
Oc1ccc(-c2csc(Nc3ncccn3)n2)cc1 | -2 | 31 | -6 | 95* | 2 | nt
COc1ccc2c3c([nH]c2c1)[C@@H](CO)N(C(=O)CN1CCOCC1)CC31CN(C(C)=O)C1 | nt | 14 | nt | nt | nt | nt
NC(N)=NC(=O)c1nc(Cl)c(N2CCCCCC2)nc1N | 21 | 31 | -3 | 126* | 11 | nt
CCN1C(=O)/C(=C/C=C2/Sc3ccccc3N2CCO)SC1=S | 32* | -10 | -7 | -13 | 2 | 1
COC(=O)C(Cc1ccc(O)cc1)N1Cc2ccccc2C1=O (stereo not drawn) | 23 | 18 | -10 | 91* | 2 | -2
O=C(Cn1nnc2ccccc21)c1ccc(Cl)cc1 | 45* | 27 | -2 | 74 | 5 | -3
COc1cc2cnc(-c3cccnc3)cc2cc1OC | 2 | 62* | -4 | 33 | 16 | nt
C/C(Cl)=C\Cn1c(N2CCCC2)nc2c1c(=O)n(C)c(=O)n2C | -3 | 65* | nt | 8 | -4 | 6
COC(=O)Cn1c(=NC(=O)c2sc3ccccc3c2Cl)sc2cc(S(N)(=O)=O)ccc21 | -4 | 3 | nt | -6 | -1 | -2
COc1cccc(Nc2nc(-c3cccnc3)cs2)c1 | 17 | 33 | 8 | 81* | 1 | -4
CCCc1cc(=O)oc2cc(OCC(=O)NC3CCN(Cc4ccccc4)CC3)ccc12 | -2 | 44* | 2 | -4 | 0 | -1
COc1ccccc1-c1ccc2c(c1)O[C@H](CN(C)Cc1ccc3c(c1)OCO3)[C@H](C)CN([C@H](C)CO)S2(=O)=O | nt | -32 | 9[16.7 µM] | nt | nt | nt
COc1ccc(S(=O)(=O)N[C@@H]2C=C[C@@H](CC(=O)N3CCC(Cc4ccccc4)CC3)O[C@H]2CO)cc1 | nt | -17 | nt | nt | nt | nt
S=C(Nc1ccc(Br)cc1Cl)N1CCCC1 | 13 | 9 | nt | 84* | 5 | -1
Nc1c(-c2cccc(Cl)c2)cnn1-c1ccccc1 | 14 | -18 | 0 | 68 | 11 | 0
O=C(C[C@@H]1CC[C@H]2[C@@H](COC[C@@H](O)CN2C(=O)Nc2cccc(Cl)c2)O1)N1CCCCC1 | nt | -20 | -5[16.7 µM] | nt | nt | nt
Cc1ccc(S(=O)(=O)N(C)C[C@H]2Oc3ccc(NC(=O)CCN4CCOCC4)cc3CC(=O)N([C@@H](C)CO)C[C@@H]2C)cc1 | nt | 7 | -1[16.7 µM] | nt | nt | nt
O=c1oc(CCO)cc2ccc(C#Cc3ccsc3)cc12 | 33* | -5 | -6 | 115* | 3 | nt
SMILES | Wnt bcat act | INS-1E GSIS act | miR-122 sensor | MITF act | DYRK1A inh | NSD2 HMT inh
COc1ccc(-c2ccc3n(c2=O)C[C@H]2[C@H](CO)[C@@H](C(=O)N(C)C)N(CC4CCCC4)[C@@H]32)cc1 | nt | -7 | nt | nt | nt | nt
Cc1cccc2nc(CSc3nc4ccccc4[nH]3)cn12 | -1 | 11 | nt | 40 | 5 | 2
COc1ccc(N/N=C(/Oc2ccc([N+](=O)[O-])cc2)C(C)=O)cc1 | 1 | -12 | -7 | -7 | -1 | 24
O=S(=O)(Nc1ccc(Cl)cc1)c1cccc2cccnc12 | 1 | -24 | 99* | -5 | 7 | 14
Fc1ccc(-c2cc(C(F)(F)F)nc(-n3cncn3)n2)cc1 | -13 | 52* | 8 | -3 | -2 | -1
CCCCCCOC(=O)c1ccccc1NC(=O)/C=C/C(=O)O | 34* | nt | -8 | nt | 1 | 2
Cc1cc(C=O)c(C)n1-c1cccc(C(=O)O)c1 | 1 | -2 | nt | 11 | -2 | 31
O=S(=O)(Nc1ccc(C(O)(C(F)(F)F)C(F)(F)F)cc1)c1ccc(S(=O)(=O)c2ccccc2)s1 | nt | nt | nt | nt | nt | 3
COC(=O)c1cc(-c2ccc(OC)cc2)on1 | -3 | -48 | -20 | 13 | -4 | 0
S=C(NCC1CCCCC1)Nc1ccc(Oc2ccccc2)cc1 | -4 | -2 | 117* | -4 | -2 | 1
O=C(Nc1nc2ccc(F)cc2s1)c1ccc([N+](=O)[O-])o1 | 71* | nt | -12 | nt | nt | 4
C=CCn1c(SCC(=O)N2CCN(c3ccccc3)CC2)nc2c([nH]c3ccccc32)c1=O | 0 | 4 | 5 | -52 | -3 | 4
N#Cc1ccc(NC(=S)/N=C(\N)c2ccccc2)cc1 | -1 | -33 | 1 | nt | nt | nt
COc1ccc(NC(=O)c2ccc(-c3csc(C)n3)cc2)cc1 | 6 | 4 | -5 | nt | nt | -3
Cc1ccc(-n2c(C(C)C)nc3oc4ccccc4c(=O)c3c2=O)cc1 | 65* | 1 | nt | 44 | 22 | -1
C[C@@H]1CN([C@@H](C)CO)C(=O)c2cc(NS(=O)(=O)c3cccs3)ccc2O[C@@H](C)CCCCO[C@@H]1CN(C)C(=O)Nc1ccc(C(F)(F)F)cc1 | nt | 5 | nt | nt | nt | nt
O=C(C[C@H]1CC[C@H](NC(=O)Cc2ccccn2)[C@@H](CO)O1)NCCc1ccncc1 | nt | 5 | -2[16.7 µM] | nt | nt | nt
C/C(=N\OCc1ccc(C#N)cc1)c1ccccc1 | 0 | -17 | -7 | 88* | nt | -2
O=[N+]([O-])c1ccc(N=NN(CCO)CCO)cc1 | -1 | -14 | nt | -12 | -2 | 4
O=C(NCc1ccncc1)c1cccc(S(=O)(=O)Nc2ccc(F)cc2)c1 | 0 | -2 | 91* | 5 | 1 | 3
C[C@H]1CN([C@@H](C)CO)C(=O)c2cc(NC(=O)Cn3cnnn3)ccc2O[C@@H]1CN(C)S(C)(=O)=O | nt | 27 | 0[16.7 µM] | nt | nt | nt
O=C(Nc1ccc2c(c1)[C@H]1C[C@H](CC(=O)N3CCc4ccccc4C3)O[C@@H](CO)[C@H]1O2)C1CCOCC1 | nt | 6 | -3[16.7 µM] | nt | nt | nt
O=C(Oc1c(CN2CCOCC2)cc(Cl)c2cccnc12)c1ccccc1Cl | 1 | -12 | 6 | -75 | nt | 18
COc1ccc(C(=O)c2c3ccccc3[n+]([O-])n2CCCN)cc1 | -3 | -1 | -4 | 3 | 4 | nt
CC1(Cc2cc(Cl)ccc2C(F)(F)F)C(=O)Nc2cc(C(F)(F)F)ccc21 (stereo not drawn) | -11 | 298* | 9 | nt | nt | -2
CC1CCc2c(sc(NC(=O)c3ccc(N4C(=O)CCC4=O)cc3)c2C(N)=O)C1 (stereo not drawn) | -2 | -8 | 5 | 12 | 11 | -8
